High-throughput results from PubChem BioAssay.
The list is not random: actives were taken first. Their share in the collection is about 19%.
ELG1 DNA repair – ELG1-dependent DNA repair inhibition; HEK293T ELG1-luciferase reporter, luminescence, 16 h; DNA damage induced by 5-fluorouridine; AID 504467; 330,000 compounds, 2.3% hits; Potency, µM (titrated, usually from 46.1 µM), without a hit: top-dose activity change, negative = inhibition, most hits filed as inhibitors; further: potency means the concentration at half of the fitted maximal effect; nearly all actives have a fitted effect of over 55% in size
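Quantitative HTS, concentration-response format. 2,000 cells/well co-treated with 5-fluorouridine and compound, 16 hr in 5% CO2 at 37 °C; ONE-Glo luminescence read after 30 min.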
HT1080 IDH1KD tx – kills HT-1080 cells with IDH1 knockdown. HT-1080 IDH1 knockdown viability, ATP luminescence, 48 h. Potency, µM (series often up to 46.1 µM), without a hit: at the highest dose activity, negative = toxicity, most hits filed as cytotoxic. 360,000 compounds, 2% hits. AID 686971;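 further: potency means the concentration at half of the fitted maximal effect; 0% = DMSO wells and -100% = cell-free medium wells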
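In this qHTS, HT-1080 cells depleted of IDH1 are exposed for 48 h at 37 °C to compound titrations. Toxicity is scored from CellTiter-Glo luminescence, with DMSO as full viability and medium alone as none.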
TDP1 cell noCPT – qHTS for Inhibitors of human tyrosyl-DNA phosphodiesterase 1 (TDP1): qHTS in cells in absence of CPT. DT40 Tdp1-/- hTDP1 cells, no CPT, ATP luminescence, 48 h. Potency, µM (top dose mostly 46.2 µM), inactives show at the highest dose activity change, negative = growth inhibition, hits mostly inhibitors. 420,000 compounds, 15% hits. AID 686978, 2013; further: potency means the concentration at half of the fitted maximal effect; nearly all actives have a fitted effect of over 55% in size
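DT40 Tdp1-/-;hTDP1 cells, no CPT (DMSO vehicle only), 400 cells/well; compounds pin-transferred; ≥48 hr, 37 °C; CellTiter-Glo 30 min RT dark, luminescence read.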
HT1080-NT tox – kills 2HG-producing HT-1080-NT fibrosarcoma cells; Potency, µM (doses to about 46.1 µM), without a hit: top-dose activity, negative = less viability, actives largely listed as cytotoxic; HT-1080-NT fibrosarcoma viability, CellTiter-Glo ATP luminescence, 48 h; 360,000 compounds, 1.6% hits;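 further: NT is the 2HG producing partner of a matched IDH1 knockdown line; potency means the concentration at half of the fitted maximal effect; 0% = DMSO-treated cells and -100% = media-only wells without cells; nearly all actives have a fitted effect of over 55% in size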
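750 cells/well, RPMI + 5% FBS; 2 h settle, compound pin-transfer, 48 h at 37 degrees C. CellTiter-Glo 10 min RT, luminescence. Normalized to DMSO and media-only wells.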
DT40 TDP1 CPT – DT40-hTDP1 cell growth loss with CPT; AID 686979; Potency, µM (top dose mostly 46.2 µM), for the others: at the top dose activity change, negative = growth inhibition, usual class: inhibitors; 420,000 compounds, 12% hits; chicken DT40 Tdp1-/-;hTDP1 cells + 20 nM CPT, ATP luminescence, 48 h; further: potency means the concentration at half of the fitted maximal effect; nearly all actives have a fitted effect of over 55% in size
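Chicken DT40 Tdp1-/- cells complemented with human TDP1, 400 cells/well, exposed to compounds plus 20 nM camptothecin for at least 48 h at 37 C; viability read as ATP content by CellTiter-Glo luminescence.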
IL1B secr inh – inflammasome signaling inhibition, IL-1 beta readout; THP-1 LPS/ATP IL-1B secretion, AlphaLISA, 16 h; stronger effect = lower value; activity change, % at 57.5 µM; AID 743279; 360,000 compounds, 4.7% hits; in the data active means activity change below about -50%; inconclusive means mostly about -30% to -49%
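Secreted IL-1B measured by AlphaLISA bead assay after 16 h compound exposure of THP-1 cells; compounds (final up to 57.5 uM) added 1 h before LPS (250 ng/mL) and ATP (1.25 mM) stimulation; lower signal means less secretion.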
Starred values were filed as active, the others as inactive; ? = inconclusive; · = no result shown. Unless noted, the call rests on the fitted dose curve; in most records, active means well fitted curve in the direction sought with a large enough effect; inconclusive means small, poorly fitted or top-dose-only effect, or another doubt; inactive means no such curve, though single readings can be large; an effect the other way counts as inactive or inconclusive. Unless noted, on the % scale 0 is the no-effect control and ±100 the full control effect.

SMILES | ELG1 DNA repair | HT1080 IDH1KD tx | TDP1 cell noCPT | HT1080-NT tox | DT40 TDP1 CPT | IL1B secr inh
COc1ccc(NC(=O)NCCc2c(C)nn(C)c2C)c(OC)c1 | · | · | 9% | · | 1% | ·
Cn1nc(-c2ccc(C(=O)N3CCN(Cc4ccccc4)CC3)cc2)c2ccccc2c1=O | ? | -9% | 18µM* | -9% | 23µM* | 6
CC1CCN(c2ccc(-c3cccs3)nn2)CC1 | ? | -22% | 10µM* | ? | ? | -4
COc1cccc(OC)c1C(=O)OCC(=O)N(c1ccccc1)C1CCCCC1 | ? | -15% | 8.2µM* | -6% | 15µM* | -4
Cc1ccccc1-c1nc2c3ccccc3nc(=S)n2[nH]1 | 18% | 12% | 3.3µM* | 8% | 4.1µM* | 11
N#C/C(=C\c1ccccc1C(=O)O)c1nc2ccccc2[nH]1 | -14% | -7% | 2% | 2% | -4% | 13
CN(C)c1ccc(CC(=O)N2CCCC(c3cc(C(=O)Nc4ccccc4)no3)C2)cc1 (centres undefined) | · | -1% | ? | -13% | ? | 0
O=C(Nc1nc2cc3c(cc2s1)OCO3)C1=COCCO1 | ? | 18µM* | 13µM* | 13µM* | 8.2µM* | 23
COc1ccc(S(=O)(=O)N(C)CC(=O)N2CCN(c3ccc(F)cc3)CC2)cc1OC | -26% | -2% | 22µM* | 2% | ? | -3
COC(=O)c1ccc(C(=O)OC)c(NC(=O)CN(c2ccccc2)S(=O)(=O)N(C)C)c1 | -4% | 8% | -16% | -2% | 7% | 22
O=C(NC1CCCc2ccccc21)c1n[nH]c(=O)c2ccccc12 (centres undefined) | -12% | 9.2µM* | 6.5µM* | ? | ? | -8
CC(=O)Nc1cccc(-c2csc(N)n2)c1 | 16% | 7% | 0% | 2% | 3% | -4
CC(C)CNC(=O)c1cc(-c2ccco2)on1 | ? | 6% | 18µM* | 3% | 16µM* | -20
O=C(COC(=O)c1cncc(Br)c1)Nc1ccc(F)c(F)c1F | ? | -10% | -20% | 0% | -21% | 17
CN(C)c1ccc(/C=C2\C=Cc3ccccc32)cc1 | · | · | ? | · | -26% | ·
COc1ccc(Cl)cc1NS(=O)(=O)c1cc(-c2cc(C)no2)ccc1C | · | · | 7.3µM* | · | 6.5µM* | ·
CC1(C)S[C@@H]2[C@H](NC(=O)Cc3ccccc3)C(=O)N2[C@H]1C(=O)O (tested in a mixture with another compound) | · | · | ? | · | -2% | ·
O=C(c1ccc(Br)s1)N(Cc1cccnc1)c1nc2ccc(F)cc2s1 | · | · | -21% | · | -28% | ·
COc1ccc2oc(C(=O)NN3C(C)CCCC3C)c(C)c2c1 (centres undefined) | 6% | 8% | ? | 1% | ? | 30
N#C/C(=N\Nc1ccc(Cl)cc1)C(N)=S | 9.2µM* | 2.3µM* | 5.8µM* | 9.2µM* | 5.8µM* | -81*
O=C(c1cnc(N2CCCCC2)c2ccccc12)N1CCN(c2cccc(Cl)c2)CC1 | · | · | 16µM* | · | ? | ·
Cc1ccc(C(=O)Nc2ncc([N+](=O)[O-])s2)cc1 | ? | 23µM* | 18µM* | 18µM* | 23µM* | -67*
NC(=O)c1cccc(Nc2nc(C(N)C3CCCCC3)cs2)n1 (centres undefined) | · | -27% | ? | ? | ? | -3
c1ccc2c(Nc3nncs3)c3ccccc3nc2c1 | 2% | 23% | 0% | 19% | ? | 45
Cc1cccc(CC2SC(N)=NC2=O)c1 (centres undefined) | 18% | 2% | 3% | 8% | 6% | 6
SMILES | ELG1 DNA repair | HT1080 IDH1KD tx | TDP1 cell noCPT | HT1080-NT tox | DT40 TDP1 CPT | IL1B secr inh
O=C(NN1CCOCC1)c1cc(-c2ccc(Br)s2)nc2ccccc12 | ? | 12% | ? | 5% | ? | 12
CN1C(=O)C2(c3ccccc31)N(c1ccc(Br)cc1)C(=O)CS2(=O)=O (centres undefined) | · | · | -4% | · | -9% | ·
O=C(/C=C/c1ccccc1F)c1cccc([N+](=O)[O-])c1 | ? | -25% | 21µM* | -13% | ? | -9
Cc1ccc(CN2CCC(C(=O)Nc3ccc(Oc4cccnc4)cc3)CC2)cc1 | ? | -26% | 16µM* | -8% | 18µM* | 5
Cc1ccc(NC(c2ccc(Cl)cc2)c2nnc(-c3cccc(F)c3)o2)cc1C (centres undefined) | · | · | ? | · | -6% | ·
O=C1CCCC2=C1C(c1ccco1)Nc1ccc(C(=O)c3ccccc3)cc1N2 (centres undefined) | ? | ? | 12µM* | ? | 15µM* | 0
CCOC(=O)N1CCN(C(=O)CSc2cc(C)nc3c(-c4ccccc4OC)c(C)nn23)CC1 | -15% | 11µM* | 16µM* | 10µM* | 23µM* | -10
CNC(=S)N(CCc1c(C)[nH]c2ccc(C)cc12)Cc1ccco1 | -2% | -2% | ? | -5% | ? | 25
CCN(c1ccccc1)S(=O)(=O)c1ccc(C(=O)Nc2cc(C)ccn2)cc1 | 19% | 8% | 18µM* | 11% | 16µM* | -10
